An excerpt weighted towards active compounds, which were near 19% of everything screened.
DT40 TDP1 no CPT: qHTS for Inhibitors of human tyrosyl-DNA phosphodiesterase 1 (TDP1): qHTS in cells in absence of CPT; DT40 Tdp1-/- hTDP1 cells, no CPT, ATP luminescence, 48 h; Potency, µM (top dose mostly 46.2 µM), for inactives: at the highest dose activity change, negative = growth inhibition, usual class: inhibitors; 15% of 420,000 active; AID 686978, 2013; also: nearly all actives have a fitted effect of over 55% in size
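Stably hTDP1-transfected Tdp1-null chicken DT40 cells were treated with library compounds minus camptothecin and grown for at least 48 hr at 37 °C, after which cellular ATP was quantified by luminescence.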
HT1080 IDH1KD tx: toxicity to HT-1080 IDH1 knockdown cells (counter line); HT-1080 IDH1 knockdown viability, ATP luminescence, 48 h; Potency, µM (titrated, usually from 46.1 µM), for the others: at the top dose activity, negative = toxicity, most hits filed as cytotoxic; 2% of 360,000 active; AID 686971;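 also: 0% = DMSO wells and -100% = cell-free medium wells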
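Luminescent ATP read-out (CellTiter-Glo, 10 min at room temperature) after 48 h compound exposure at 37 °C gave viability of IDH1-knockdown HT-1080 cells. Activity was normalised to DMSO and cell-free wells, then fitted as concentration-response curves.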
KB-V1 cytotox: kills drug-selected multidrug resistant KB-V1 cells; KB-V1 MDR cells viability, CellTiter-Glo, 72 h; Potency, µM (series often up to 46.1 µM), hits mostly cytotoxic; 3.4% of 400,000 active; also: nearly all actives have a fitted effect of over 60% in size
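Following 72 h at 37 degrees C with compound, KB-V1 cell viability was read by CellTiter-Glo luminescence, medium being phenol-red-free DMEM plus 10% FBS; concentration-response parameters came from normalized, curve-fitted qHTS data.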
DT40 TDP1 CPT: DT40-hTDP1 cell growth loss with CPT | chicken DT40 Tdp1-/-;hTDP1 cells + 20 nM CPT, ATP luminescence, 48 h | Potency, µM (titrated, usually from 46.2 µM), for the others: top-dose activity change, negative = growth inhibition, actives largely listed as inhibitors | 12% of 420,000 active; also: nearly all actives have a fitted effect of over 55% in size
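Cell growth measured by CellTiter-Glo luminescence after a minimum 48 h, 37 C compound exposure with 20 nM CPT in Tdp1-knockout DT40 cells stably expressing hTDP1, seeded 400/well; qHTS titration format.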
HT1080-NT tox: kills 2HG-producing HT-1080-NT fibrosarcoma cells; HT-1080-NT fibrosarcoma viability, CellTiter-Glo ATP luminescence, 48 h; Potency, µM (doses to about 46.1 µM), inactives show at the top dose activity, negative = less viability, most hits filed as cytotoxic; 1.6% of 360,000 active;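 also: NT is the 2HG producing partner of a matched IDH1 knockdown line; 0% = DMSO-treated cells and -100% = media-only wells without cells; nearly all actives have a fitted effect of over 55% in size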
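HT-1080-NT; 750 cells/well; 5% FBS RPMI; 48 h compound, 37 degrees C; CellTiter-Glo luminescence; curve fitting and curve-class assignment.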
KB-3-1 cytotox: kills parental KB-3-1 adenocarcinoma cells | 1.4% of 400,000 active | Potency, µM (doses to about 46.1 µM), usual class: cytotoxic | KB-3-1 viability, CellTiter-Glo ATP luminescence, 72 h; also: nearly all actives have a fitted effect of over 60% in size
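Here the drug-naive KB-3-1 line serves as comparator for MDR sub-line selectivity; cells received compound titrations, 72 h at 37 °C, then CellTiter-Glo readout.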
* = called active by the depositor; i = inactive; ? = inconclusive; nt = no result shown; [ ] = remark or other dose. Calls follow the shape of the dose curve; as a rule, active = well fitted curve in the direction sought with a large enough effect; inconclusive = small, poorly fitted or top-dose-only effect, or another doubt; inactive = no such curve, though single readings can be large; an effect the other way counts as inactive or inconclusive. Unless noted, % is scaled to controls: 0 for no effect and ±100 for the full control effect; potency is read from the fitted curve at half-maximal effect.

SMILES	DT40 TDP1 no CPT	HT1080 IDH1KD tx	KB-V1 cytotox	DT40 TDP1 CPT	HT1080-NT tox	KB-3-1 cytotox
COc1ccc(-c2nc(SCC(=O)NC3CCCC3)c(-c3ccc(OC)cc3)[nH]2)cc1	16µM*	0%	i	?	-2%	?
COc1ccc(N2CCN(C(=O)c3ccc(-n4nc(C)cc4C)cc3)CC2)cc1	?	4%	16µM*	?	2%	i
CC1CCCN(C2(O)C(=O)Nc3ccc(Cl)cc32)C1 (centres undefined)	?	3%	i	-10%	8%	i
O=C(Cc1ccc2c(c1)OCCO2)N1CCN(S(=O)(=O)c2cccs2)CC1	-16%	4%	?	3%	4%	i
Nc1cccc(Nc2nc(OC(C(F)(F)F)C(F)(F)F)nc(OC(C(F)(F)F)C(F)(F)F)n2)c1	23µM*	?	23µM*	21µM*	?	18µM*
NCCCN(Cc1ccc(Cl)c(Cl)c1)c1ccccn1	8.9µM*	11µM*	nt	10µM*	13µM*	nt
CN(C)C/C(Cl)=C(\Cl)c1ccccc1	5.2µM*	9%	i	5.2µM*	0%	?
Cn1cccc1-c1cc(C(=O)N/N=C/c2cccc(O)c2)[nH]n1	?	4%	i	?	9%	i
O=C(COC(=O)c1ccccc1Oc1ccccc1)Nc1ccc(Br)cc1	-22%	13%	nt	1%	13%	nt
O=C(NCc1ccco1)Nc1ccc(Br)cc1	?	0%	i	-19%	-2%	i
Cc1ccccc1-c1cnc(-c2ccncc2)nc1C1CCCN(Cc2ccccc2O)C1 (centres undefined)	?	nt	nt	-5%[9.04 µM]	nt	nt
CCN(CC)c1ccc(/C=N/N=C(c2ccccc2)c2ccccc2)c(O)c1	21µM*	-23%	?	?	-6%	i
O=C(c1sccc1-c1ccccc1)N1CCN(S(=O)(=O)c2ccccc2)CC1	23µM*	5%	nt	?	-1%	nt
COc1ccc(OC)c(NC(=O)C(Cc2ccccc2)NS(=O)(=O)c2ccc3c(c2)CCC(=O)N3)c1 (centres undefined)	?	nt	?	?	nt	i
COc1ccc(CCC(=O)OCC(=O)NC(=O)c2ccc(Cl)cc2)cc1	-28%	10%	i	-14%	11%	i

Compound activity: PubChem BioAssay, National Center for Advancing Translational Sciences (NCATS)
